Compound activity (PubChem)
The list is not random: actives were taken first. Their share in the collection is about 3.9%.
SARS 3CLpro inh: SARS-CoV 3CLpro protease inhibitors, primary screen, biochemical, quenched FRET; recombinant SARS-CoV 3CLpro, quenched FRET peptide cleavage; inhibition, % at 6 µM; 290,000 compounds, 0.14% hits; Replicase polyprotein 1ab (Severe acute respiratory syndrome coronavirus), P0C6X7; in the data active = inhibition above about 12%
Anthrax LF prot: Bacillus anthracis LF protease inhibitors, primary screen, biochemical, multiplex microsphere, MLPCN library. 360,000 compounds, 0.12% hits. Lethal factor (Bacillus anthracis), P15917. inhibition, % at 10 µM. multiplex microsphere protease cleavage assay; also: plate controls were buffer without enzyme for full effect and enzyme alone for no effect
Bead autofluor: counter-screen for toxin protease inhibitors: compound fluorescence. fluorescence intensity (no concentration beside the values). 360,000 compounds, 3.1% hits. compound autofluorescence counterscreen, microsphere flow cytometry; stronger effect = higher value; in the data active = fluorescence intensity above about 16000; inconclusive = no clear call, values can overlap the other calls
CCHF vOTU inh: CCHFV vOTU protease inhibitors, primary screen, biochemical, Pep-AMC substrate, fluorescence; inhibition, % at 11.5 µM; 370,000 compounds, 0.55% hits; AID 651958, 2012; in the data active = inhibition above about 30%; also: 0% = vehicle wells with enzyme and 100% = no enzyme wells
BoNT-A LC inh2: BoNT/A light chain protease inhibitors, primary screen, biochemical, flow cytometry, MLPCN library | Botulinum neurotoxin type A light chain protease (Clostridium botulinum A str. ATCC 3502) | multiplex microsphere protease substrate cleavage | inhibition, % at 10 µM | 360,000 compounds, 0.17% hits | AID 588499, 2011; also: plate controls were buffer without enzyme for full effect and enzyme alone for no effect
BoNT-F LC inh: BoNT/F light chain protease inhibitors, primary screen, biochemical, flow cytometry, MLPCN library; Botulinum neurotoxin type F light chain protease (Clostridium botulinum); Multiplex microsphere protease cleavage assay; inhibition, % at 10 µM; 360,000 compounds, 0.22% hits; AID 588497, 2011; in the data active = inhibition above about 35%, passing the limit was not always enough; inconclusive = no clear call, values can overlap the other calls; also: plate controls were buffer without enzyme for full effect and enzyme alone for no effect
Active calls of the source: *; ? = inconclusive; · = no result given. Rule as the data show it, unless noted: active = inhibition above about 30%; inconclusive = no clear call, values can overlap the other calls; inactive = below that.

SMILES | SARS 3CLpro inh | Anthrax LF prot | Bead autofluor | CCHF vOTU inh | BoNT-A LC inh2 | BoNT-F LC inh
Cc1ccc(-c2nnc3c4ccccc4c(C)nn23)cc1S(=O)(=O)N1CCN(CCO)CC1 | -1 | -3 | 3215 | -28 | 0 | -9
COc1cc2c(cc1NS(=O)(=O)N1CCCCC1)oc1ccccc12 | 4 | -6 | 23461* | -9 | -4 | -5
COc1cccc(OC)c1OCCCCc1c(C)n[nH]c1C | 2 | 1 | 3161 | -2 | 0 | -3
CC(C)N1CCCCC(NC(=O)COCc2ccccc2)C1=O (centres undefined) | · | · | · | -2 | · | ·
Cn1c(=O)c(=O)n(C)c2cc(S(=O)(=O)N3CCN(c4ccccc4Cl)CC3)ccc21 | · | · | · | 4 | · | ·
Cc1[nH]c2ccccc2c1CC(=O)Nc1ccc(Nc2ccncc2)cc1 | · | · | · | 8 | · | ·
Cc1ccc(CN(Cc2cccnc2)C(=O)CN2C(=O)COc3ccccc32)o1 | 5 | -4 | 8126 | · | 0 | -4
N#C/C(=C\c1ccccc1)C(=O)NCc1ccc(F)cc1 | -2 | -1 | 5815 | -19 | 0 | 1
CCN(CC)C(=O)CC[C@@H]1CC[C@]2(CCCN(Cc3nccs3)C2)O1 | · | · | · | -8 | · | ·
O=C(c1cccn2c(=O)c3cc(Br)ccc3nc12)N1CCN(c2ccccn2)CC1 | -1 | 1 | 18386* | 1 | 7 | 11
O=C(NCCOCC(F)(F)C(F)F)c1cc(F)c(F)cc1Cl | -10 | -3 | 20634* | 4 | -2 | 0
CCc1c(C)nc2ncnn2c1N1CCCC(C(=O)NCc2ccc3c(c2)OCO3)C1 (centres undefined) | 0 | -6 | 22326* | 1 | 2 | 2
CCCn1nnc(NC(=O)COc2ccc(Cl)cc2)n1 | -2 | 3 | 3411 | 9 | 0 | -5
O=S1(=O)c2c(cccc2N2CCC[C@H]2CO)O[C@@H]2CCN1C2 | · | · | · | -2 | · | ·
CCc1nnc(NC(=O)Cn2nc(-c3ccc(OC)c(OC)c3)ccc2=O)s1 | -1 | 0 | 8710 | 2 | 1 | 3
O=C(NC1CCCCCC1)c1ccc(S(=O)(=O)NCc2ccco2)cc1 | 2 | -1 | 23471* | -5 | -1 | -1
CCOc1cc(C2C(C#N)=C(N)OC(C)=C2C(C)=O)c(Br)c(Br)c1OC(C)C (centres undefined) | 4 | 0 | 21864* | · | 3 | 4
CC(=O)c1cccc(NC(=O)c2ccc(Br)o2)c1 | 5 | 0 | 10816 | -1 | 0 | -2
COc1cccc(C2CC(c3ccccc3Cl)Nc3ncnn32)c1 (centres undefined) | 5 | -7 | 18432* | 8 | 4 | 5
O=S(=O)(Cc1ccccc1Cl)c1ncn[nH]1 | 1 | 3 | 6250 | -2 | 0 | -1
COc1cccc2cc(C(=O)Nc3ccc(S(=O)(=O)NCC4CCCO4)cc3)c(=O)oc12 (centres undefined) | 5 | -32 | 24536* | 3 | -24 | -118
CCC(C)Nc1c([N+](=O)[O-])cc(C)cc1[N+](=O)[O-] (centres undefined) | 3 | -3 | 24719* | -10 | ? | -7
CCc1ccc(N2CC(C(=O)Nc3ccc(C)c(S(=O)(=O)N4CCOCC4)c3)CC2=O)cc1 (centres undefined) | 6 | -11 | 22656* | 0 | -1 | -6
C=CC[C@H](CC(=O)N(CCO)Cc1ccccc1)C(=O)N[C@H](COC(=O)[C@@H](CC=C)CC(=O)OC(C)(C)C)Cc1ccccc1 | · | -8 | 3937 | 22 | -1 | -14
O=C1c2ccccc2-c2nccnc21 | 1 | -10 | 8229 | 8 | 0 | -4
SMILES | SARS 3CLpro inh | Anthrax LF prot | Bead autofluor | CCHF vOTU inh | BoNT-A LC inh2 | BoNT-F LC inh
O=C(NCC1CCN(C(=O)C(=O)c2cccs2)CC1)c1ccc2ccccc2c1 | · | · | · | -7 | · | ·
O=C(NCc1ccccc1)[C@H]1CCCN1C(=O)[C@H]1CCCN1C(=O)c1ccc(OC(F)(F)F)cc1 | · | · | · | -4 | · | ·
COC(=O)[C@@H]1C[C@@]2(c3ccccc3)c3ccccc3N(S(=O)(=O)c3ccccc3)[C@H]2N1C(=O)CNC1CCCCC1 | · | · | · | -1 | · | ·
CCOc1ccccc1-n1c(SCC(=O)N2CCCC2)nnc1-c1ccc(O)cc1 | -5 | 0 | 10502 | -3 | -1 | -1
Cc1ccc(-n2sc3ccccc3c2=O)cc1S(=O)(=O)N1CCCCC1 | 11 | 2 | 3545 | 5 | 32* | 10
CCC1(C)COC2(OC1)C(=O)Nc1ccccc12 (centres undefined) | -2 | 1 | 20257* | 4 | 0 | 0
CC(C)(C)NC(=S)Nc1ccc(Br)cc1 | 4 | -1 | 22615* | -4 | -1 | 2
CC(=O)Nc1nc(COc2ccc3ccccc3c2)cs1 | 1 | -8 | 23460* | 5 | -2 | -1
O=C(CSc1ccc2nnc(-c3ccccc3)n2n1)NCc1ccco1 | 2 | -6 | 20999* | -5 | ? | -1
O=S1(=O)CCSC[C@@H](CN2CCCC2)N1 | · | · | · | 4 | · | ·
COCCN1CCn2c(nc3cc(NC(=O)Cn4nc(C)c5ccccc5c4=O)ccc32)C1 | 0 | -5 | 4333 | -12 | 1 | ?
COc1ccc(CCn2c(=N)c(C(=O)NCc3ccco3)cc3c(=O)n4ccccc4nc32)cc1 | -6 | 4 | 22951* | -10 | 2 | 2
CC(COc1cccc(F)c1)CN1CCC(C(O)(c2ccccc2)c2ccccc2)CC1 (centres undefined) | · | · | · | 12 | · | ·
COc1ccc(NC(=O)c2cccnc2Cl)c(S(=O)(=O)N2CCOCC2)c1 | 0 | 0 | 22564* | -8 | 2 | 4
CO/N=C/NC(=O)c1cn(-c2ccc(F)cc2)c(=O)c2ccccc12 | -5 | -4 | 16209* | -7 | -1 | -2
COc1cccc(NC(=O)CSc2nnc(Cc3cccn3C)n2-c2ccc(F)cc2)c1 | 2 | -3 | 5810 | 7 | 0 | -3
CCNc1oc(-c2ccccc2F)nc1S(=O)(=O)c1ccccc1 | -3 | 0 | 4097 | · | 4 | 6
Cc1ccc(N(CN2CCCC2=O)C(=O)c2ccc(C)c(C)c2)cc1 | 3 | -1 | 21259* | -2 | ? | 3
Cc1cc(C)cc(N(CC(=O)NC2CCC(C)CC2)S(=O)(=O)c2ccc([N+](=O)[O-])cc2)c1 (centres undefined) | · | · | · | -4 | · | ·
O=C(OCc1cn(Cc2c(F)cccc2F)nn1)N1CCCC1 | · | · | · | 2 | · | ·
